Assay [1] deals with T1, Aspartate--tRNA(Asp/Asn) ligase (Mycobacterium tuberculosis (strain ATCC 25618 / H37Rv)) (UniProt P9WFW3).
T1 sequence (whole entry): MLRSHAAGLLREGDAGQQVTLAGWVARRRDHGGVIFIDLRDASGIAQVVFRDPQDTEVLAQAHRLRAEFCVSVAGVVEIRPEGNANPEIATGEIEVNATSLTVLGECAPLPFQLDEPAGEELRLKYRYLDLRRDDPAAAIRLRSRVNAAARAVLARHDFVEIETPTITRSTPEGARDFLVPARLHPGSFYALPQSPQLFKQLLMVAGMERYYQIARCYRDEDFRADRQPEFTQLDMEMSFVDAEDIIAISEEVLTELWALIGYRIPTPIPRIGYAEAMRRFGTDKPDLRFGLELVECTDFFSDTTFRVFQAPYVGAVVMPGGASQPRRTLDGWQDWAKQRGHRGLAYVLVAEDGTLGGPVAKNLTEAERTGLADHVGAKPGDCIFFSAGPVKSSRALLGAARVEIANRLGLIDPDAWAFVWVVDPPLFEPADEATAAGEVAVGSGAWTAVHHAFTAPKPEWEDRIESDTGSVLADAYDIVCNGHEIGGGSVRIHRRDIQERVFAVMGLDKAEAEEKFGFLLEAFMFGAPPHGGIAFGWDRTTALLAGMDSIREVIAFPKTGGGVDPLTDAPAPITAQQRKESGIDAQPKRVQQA
As to the kind of experiment: Assay for Asp RNA synthetase-1 from Mycobacterium tuberculosis. The format is functional. Set-up: scale not given: direction of the effect not stated beside the values. The conditions noted are these: 30 µM.

Assay [2] deals with Shiga toxin 2 (Escherichia coli O157:H7) (UniProt P09385+P09386). The assay can be described thus: E. coli 0.157:H7 Shiga Toxin SOP - stx2 screening assay. The format is functional. On the set-up: scale not given: direction of the effect not stated beside the values. The conditions noted are these: 30 µM.

Consider `CC(=O)N1CCC2(CC1)COCCN2Cc1ccc(F)cc1`, for which the Percent Effect in assay [1] is -4.11%; in assay [2] it was -2.06%.
Taken in the same sequence, the figures for `CC(=O)c1cccc(OCC(=O)NS(=O)(=O)c2ccc(C)s2)c1` were -3.8% and -7.24%.
Take `O=C(NCc1cc[nH]n1)NCC(O)COc1cccc(F)c1` (stereo not given): the Percent Effect in assay [1] is 1.72%; in assay [2] it was -40%.
Taken in the same sequence, the figures for `Cc1cc(N2CCC(NC(=O)C3CC3)CC2)nc(-c2ccncc2)n1` were 0.463% and -21.4%.
Taken in the same sequence, the figures for `CCc1nc(C2CCCN(C(=O)c3ccc4[nH]nnc4c3)C2)no1` (stereo not given) were 2.74% and 14.5%.
Taken in the same sequence, the figures for `CC(C(=O)N1CCC(Nc2cccnn2)CC1)n1ccnc1` (stereo not given) were 7.4% and 0.729%.
For `O=C(NCCOc1ncc(Cl)cc1Cl)c1ccncc1`, the Percent Effect was 5.64% in assay [1] and -19.5% in assay [2].
In the case of `c1cnc(N2CCC3(CCN(Cc4ccncc4)CC3)CC2)nc1`, the Percent Effect in assay [1] is -2.46%; in assay [2], 1.18%.
Taken in the same sequence, the figures for `O=C(CCN1C(=O)CCC1=O)Nc1cnn(-c2ccccc2Cl)c1` were 2.85% and 1.3%.
Taken in the same sequence, the figures for `O=C1CC2(CCN(S(=O)(=O)C3CC3)C2)CN1c1cncnc1` (stereo not given) were 4.51% and -33.9%.
As for `Cc1ccc2c(c1)c(CNC(=O)C1CCN(C(C)C)CC1)nn2C`, the Percent Effect in assay [1] is -0.814%; in assay [2] it was -2.96%.
Taken in the same sequence, the figures for `Cc1cc(C[C@@H]2COC[C@H]2NCc2ccc(Br)s2)on1` were -1.77% and 4.69%.
Take `CC[C@H](C)[C@H](NC(=O)c1ccccc1-n1cnnn1)C(=O)OC`: the results for the Percent Effect in assay [1] and in assay [2] were 3.95% and -29.9%, respectively.
Taken in the same sequence, the figures for `CC(=O)Nc1nc(CN2CCCC2Cn2cncn2)cs1` (stereo not given) were -6.16% and -44%.
Taken in the same sequence, the figures for `CCc1nnc2n1CCN(Cc1csc(-c3cnn(C)c3)n1)C2` were 6.46% and -29.4%.
Taken in the same sequence, the figures for `CCN1CCN(CC(O)c2ccc(OC(F)(F)F)cc2)CC1` (stereo not given) were 5.22% and -5.3%.
In the case of `CCS(=O)(=O)Nc1ccc(C(=O)NCCCN2CCCC2)cc1`, the Percent Effect was 8.39% in assay [1] and -19% in assay [2].
Taken in the same sequence, the figures for `COc1ncccc1NC(=O)NCC1CCS(=O)(=O)C1` (stereo not given) were 1.33% and -1.65%.
Taken in the same sequence, the figures for `Cc1cc(C)n(CC2CCCCN2CCCS(N)(=O)=O)n1` (stereo not given) were -7.33% and -48%.
`CCn1ccnc1CN1CCCC(CO)(Cc2cccc(Cl)c2)C1` (stereo not given): the Percent Effect in assay [1] was found to be 10%; in assay [2], 15.9%.
Taken in the same sequence, the figures for `CCn1nccc1CNC(=O)C1CC1` were 11% and -39.4%.
Taken in the same sequence, the figures for `CN(CCn1nc2ccccn2c1=O)CC(=O)N1CCCC1` were -1.5% and -5.38%.
Taken in the same sequence, the figures for `Cn1cc(N2CCCC(NCc3cccc4c3OCCCO4)C2)cn1` (stereo not given) were 2.49% and 22.1%.
For the molecule `CC(C)c1ccsc1C(=O)N1CCCN(Cc2cscn2)CC1`, the Percent Effect is 6.6% in assay [1] and 14.7% in assay [2].
Taken in the same sequence, the figures for `Cc1cccc(NC(=O)N2CCCn3cnc(CN4CCCC4)c3C2)c1` were -3.25% and -16.8%.
Taken in the same sequence, the figures for `CC(C(=O)N1CCCC1)N1CCC(c2nccn2Cc2cscn2)CC1` (stereo not given) were 1.8% and -3.75%.
Regarding `CN(Cc1nccn1CC(F)(F)F)C(=O)c1ccc(F)cc1F`, the Percent Effect in assay [1] turned out to be 1.98%; in assay [2] it was 9.03%.
For `CCc1cnc(CN(C)C2CCN(CCc3cccs3)C2)o1` (stereo not given), the Percent Effect in assay [1] is 2.92%; in assay [2], 23.3%.
Taken in the same sequence, the figures for `O=C(CCSc1ccc(F)cc1)NS(=O)(=O)c1ccc2c(c1)OCCO2` were -0.411% and -1.47%.
Taken in the same sequence, the figures for `COc1ccc(CNCCc2cc(F)cc3c2OCOC3)cc1O` were 3.65% and -23.1%.
Taken in the same sequence, the figures for `Cc1ccc(C)c(C(NC(=O)C2CC2)c2cccnc2)c1` (stereo not given) were -0.277% and -13.4%.
Take `Cc1cnn(CC2CCCCN2CC(=O)Nc2c(C)n[nH]c2C)c1` (stereo not given): the Percent Effect in assay [1] was -1.88%; in assay [2] it was -12.9%.
Taken in the same sequence, the figures for `CC(C)NC(=O)N1CCN(S(=O)(=O)C2CC2)CC2(CNC(=O)C2)C1` (stereo not given) were -2.4% and -12.6%.
Taken in the same sequence, the figures for `O=C1NC2(CCN(Cc3nccs3)CC2)CC1c1ccncc1` (stereo not given) were 0.717% and 2.04%.
Taken in the same sequence, the figures for `Cc1ccccc1CSc1nc(N)cc(N2C[C@H](O)[C@@H](N(C)C)C2)n1` were 3.57% and 14.8%.
With `CC(C(=O)NCc1ccnc(N(C)C)c1)n1cncn1` (stereo not given), the Percent Effect in assay [1] is 0.0335%; in assay [2], -9.74%.
`Cc1nccn1-c1cc(CNC(=O)C(C)(C)C)ccn1`: the Percent Effect in assay [1] was 10.6%; in assay [2], -3.04%.
Consider `Cc1cccc2cc(CNCCCN3CCOCC3)c(=O)[nH]c12`, for which the Percent Effect in assay [1] is 0.253%; in assay [2], -27.9%.
Taken in the same sequence, the figures for `O=C(O)c1cc(NS(=O)(=O)c2cccc(Cl)c2F)ccc1Cl` were 0.425% and 20.1%.
Turning to `Cc1cc(CN2CCc3nn(C)c(=O)cc3C2)on1`, the Percent Effect in assay [1] was 46.2%; in assay [2] it was 0.17%.
Taken in the same sequence, the figures for `c1cc(-c2nc(CN3CCn4c(nnc4C4CC4)C3)cs2)cs1` were -2.61% and -11.5%.
As to `Cc1nc(C)n(CC2CCCN2CCc2cccs2)n1` (stereo not given), the Percent Effect was -0.678% in assay [1] and -28.6% in assay [2].
Taken in the same sequence, the figures for `Cc1ccc(CNC(=O)CCSCc2csc(C)n2)cn1` were -3.37% and -2.37%.
Taken in the same sequence, the figures for `Cc1noc(C2CCC3(CCN(C(=O)C4=CCCCC4)CC3)O2)n1` (stereo not given) were -2.98% and 7.42%.
Taken in the same sequence, the figures for `COCCC(=O)N1CCC2(COCc3c(C)nc(NCC4CC4)nc32)C1` (stereo not given) were 1.96% and 0.582%.
As to `CC(C)Oc1ncccc1CNC(=O)N1CCC(C(N)=O)C1` (stereo not given), the Percent Effect in assay [1] was -4.37%; in assay [2], 30.9%.
In the case of `Cc1nc(C)n(CC2CCCN(Cc3nc(C)c(C)o3)C2)n1` (stereo not given), the Percent Effect in assay [1] is 7.92%; in assay [2], 5.16%.
Consider `CC(NC(=O)NCCCn1cccn1)c1ccc2c(c1)NC(=O)CO2` (stereo not given), for which the figures for the Percent Effect in assay [1] and in assay [2] were -5.91% and -20.8%, respectively.
Taken in the same sequence, the figures for `CC(C)c1cc(CNC(=O)N2CCC(Cc3cnn(C)c3)C2)on1` (stereo not given) were -3.72% and 11%.
`Cc1noc2nc(C3CCN(CC4=CCCOC4)CC3)cc(C(F)F)c12`: the results for the Percent Effect in assay [1] and in assay [2] were 12.2% and -23.1%, respectively.
On to `O=C(NCCCn1ccnc1)N1CCN(c2cccs2)CC1`, for which the Percent Effect was -0.0463% in assay [1] and -102% in assay [2].
`O=C(NCC(O)c1cccs1)c1cccc(Cl)c1` (stereo not given): the results for the Percent Effect in assay [1] and in assay [2] were -5.75% and -20.5%, respectively.
In the case of `Cn1ccnc1CN1CCC2(CC1)CN(CC1CC1)C(=O)CO2`, the Percent Effect in assay [1] is 2.11%; in assay [2] it was -17.7%.
Regarding `NC(=O)C(CNC(=O)COCC(F)(F)F)Cc1ccc(F)cc1` (stereo not given), the Percent Effect was found to be 0.689% in assay [1] and 4.66% in assay [2].
Taken in the same sequence, the figures for `O=S(=O)(C1CC1)N1CCO[C@H]2[C@H](OCCN3CCCC3)CC[C@@H]21` were 2.59% and -32.7%.
Taken in the same sequence, the figures for `Cc1noc(C)c1CNC(=O)N1CCN(Cc2cscn2)CC1` were 0.233% and 1.78%.
Taken in the same sequence, the figures for `Cc1nc(CNCC2CN(C)CCO2)cs1` (stereo not given) were -3.4% and -38.1%.
Turning to `COCC1CC2(CCN(C(=O)c3occc3C)CC2)CO1` (stereo not given), the Percent Effect in assay [1] is 2.64%; in assay [2], -0.429%.
On to `O=C(NCCN1CCOCC1)c1n[nH]c(=O)c2ccccc12`, for which the Percent Effect in assay [1] is -2%; in assay [2] it was -29.3%.
Consider `CCC1=N[C@@]2(CC[C@@H]3CN(Cc4ccccc4F)C[C@@H]32)C(=O)N1CC`, for which the Percent Effect in assay [1] is 3.79%; in assay [2], -13.9%.
For the molecule `O=C(Nc1nccs1)NC1CCN(Cc2ccccc2)C1` (stereo not given), the Percent Effect was -1.92% in assay [1] and -17.1% in assay [2].
As for `Cc1ncsc1C(=O)NC1CCN(Cc2cccnc2)CC1`, the Percent Effect in assay [1] was -7.07%; in assay [2] it was -58.8%.
Taken in the same sequence, the figures for `Cc1ccc(OCC(=O)NS(=O)(=O)c2cccnc2)cc1C` were -2.57% and 26.6%.
In the case of `Cc1ccc(CC(=O)N(C)CC2(O)CCN(c3ccccn3)C2)s1` (stereo not given), the Percent Effect is 5.23% in assay [1] and -0.365% in assay [2].
Taken in the same sequence, the figures for `CCN(Cc1nc(C(C)C)no1)Cc1cccs1` were 0.386% and -23.8%.
Taken in the same sequence, the figures for `Cc1ccc(S(=O)(=O)NC(=O)c2cccc(OCC(N)=O)c2)s1` were 2.86% and -20.2%.
Consider `Cn1nc(CNC(=O)c2nc3ccccc3s2)c2c1CCOC2`, for which the Percent Effect was -0.335% in assay [1] and 1.68% in assay [2].
Taken in the same sequence, the figures for `CC(O)CNC(=O)NCc1ccc(N2CCNC(=O)C2)cc1` (stereo not given) were 2.09% and -86.8%.
Taken in the same sequence, the figures for `O=C(c1ccc[nH]1)N1C[C@H]2CC[C@@H]1CN(C1Cc3ccccc3C1)C2` were 2.83% and 10.5%.
Taken in the same sequence, the figures for `Cc1nc(C)n(CC2CCCCN2CCCS(=O)(=O)N(C)C)n1` (stereo not given) were 1.48% and -34.2%.
`CC(C)c1nc(CCNC(=O)NCc2ccnc(N(C)C)c2)cs1`: the results for the Percent Effect in assay [1] and in assay [2] were -0.713% and -13.1%, respectively.
On to `COCCN1C[C@@H](C)[C@@]2(COCCN(C(=O)Cc3ccccc3)C2)C1`, for which the Percent Effect was 1.75% in assay [1] and -6.45% in assay [2].
Taken in the same sequence, the figures for `CNc1nc2c(c(C(=O)N3CCCC3)n1)CN(Cc1nccn1C)CC2` were 1.96% and -4.2%.
Taken in the same sequence, the figures for `CC(C)CN1CCN(C)C2(CCN(Cc3ccsc3)CC2)C1=O` were 1.25% and -3.28%.
For the molecule `c1ccc(-n2cc(CN3CCCC(Cn4cncn4)C3)nn2)cc1` (stereo not given), the Percent Effect was -9.82% in assay [1] and -48.9% in assay [2].

(Values after ChEMBL document CHEMBL3988442, “University of Dundee, Small-Polar-MMV Screening Library” (2021).)
